Shown are actives, neighbours in structure and some others; about 10% of the full set was active somewhere.
MCF10A rereplic: A quantitative high throughput screen for small molecules that induce DNA re-replication in MCF 10a normal breast cells; MCF 10A DNA re-replication, Hoechst nuclear intensity, 48 h; Potency, µM (top dose mostly 46.1 µM), inactives show at the highest dose activity, positive = re-replication, hits mostly activators; 2.9% of 350,000 active; AID 624296, 2012; also: % of control where 0% means no effect; nearly all actives have a fitted effect of over 50% in size
KB-V1 MDR tox: qHTS assay for MDR1-selective chemotherapeutics: Primary screen using the drug-selected MDR subline cells KB-V1 | KB-V1 MDR cells viability, CellTiter-Glo, 72 h | Potency, µM (doses to about 46.1 µM), hits mostly cytotoxic | 3.4% of 400,000 active | AID 1347076, 2019; also: % is scaled to controls: 0 for no effect and ±100 for the full control effect; nearly all actives have a fitted effect of over 60% in size
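Following 72 h at 37 degrees C with compound, KB-V1 cell viability was read by CellTiter-Glo luminescence, medium being phenol-red-free DMEM plus 10% FBS; concentration-response parameters came from normalized, curve-fitted qHTS data.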
RORgamma inh: qHTS for inhibitors of ROR gamma transcriptional activity; AID 2551, 2010; Drosophila S2 Gal4-RORgamma UAS-luciferase reporter, 20 h; Potency, µM (titrated, usually from 53.6 µM), inactives show top-dose activity change, negative = inhibition, most hits filed as inhibitors; Nuclear receptor ROR-gamma (Mus musculus), P51450; 5.4% of 310,000 active; also: % is scaled to controls: 0 for no effect and ±100 for the full control effect; nearly all actives have a fitted effect of over 60% in size
Target sequence (P51450 whole entry, looked up, the tested form may be a part): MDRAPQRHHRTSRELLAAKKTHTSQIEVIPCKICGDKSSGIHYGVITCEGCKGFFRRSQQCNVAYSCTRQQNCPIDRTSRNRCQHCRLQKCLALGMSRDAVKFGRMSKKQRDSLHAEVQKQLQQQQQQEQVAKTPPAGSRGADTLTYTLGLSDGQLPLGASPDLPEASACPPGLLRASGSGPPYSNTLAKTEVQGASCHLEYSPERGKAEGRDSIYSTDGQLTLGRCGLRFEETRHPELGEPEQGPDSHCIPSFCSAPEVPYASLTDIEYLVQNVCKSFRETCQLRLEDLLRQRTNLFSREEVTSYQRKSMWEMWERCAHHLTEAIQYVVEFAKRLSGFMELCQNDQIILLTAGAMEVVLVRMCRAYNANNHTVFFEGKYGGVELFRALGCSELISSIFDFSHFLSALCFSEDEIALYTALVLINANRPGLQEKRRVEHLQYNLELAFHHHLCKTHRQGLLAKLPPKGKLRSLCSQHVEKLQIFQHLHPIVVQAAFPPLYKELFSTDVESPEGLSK
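Stably transfected Drosophila Schneider cells are the test system, with ROR gamma fused to Gal4 and luciferase under UAS control; luminescence is read after 20 hr of 700 uM copper sulfate induction at ambient temperature.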
SW480 rereplic: A quantitative high throughput screen for small molecules that induce DNA re-replication in SW480 colon adenocarcinoma cells | SW480 DNA re-replication, Hoechst DNA content imaging, 48 h | Potency, µM (series often up to 46.1 µM), inactives show top-dose re-replication activation, usual class: activators | 1.8% of 340,000 active; also: % of control where 0% means no effect; nearly all actives have a fitted effect of over 55% in size
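Image-based DNA-content assay: after two days of treatment, nuclei were labelled with the DNA dye Hoechst and imaged, and hits were compounds raising the count of nuclei showing high fluorescence intensity.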
KB-3-1 cytotox: qHTS assay for MDR1-selective chemotherapeutics: Primary screen using the parental adenocarcinoma cell KB-3-1; KB-3-1 viability, CellTiter-Glo ATP luminescence, 72 h; Potency, µM (series often up to 46.1 µM), hits mostly cytotoxic; 1.4% of 400,000 active; also: % is scaled to controls: 0 for no effect and ±100 for the full control effect; nearly all actives have a fitted effect of over 60% in size
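Using CellTiter-Glo luminescence, growth of non-resistant KB-3-1 adenocarcinoma cells is assessed 72 h after pin-tool compound addition at 37 °C. Normalized responses across the concentration series yield fitted curves.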
VP16 counter: VP16 counterscreen qHTS for inhibitors of ROR gamma transcriptional activity; 3.5% of 310,000 active; Drosophila S2 Gal4-VP16 UAS-luciferase, luminescence, 20 h; Potency, µM (titrated, usually from 53.6 µM), for inactives: top-dose activity, negative = inhibition, hits mostly inhibitors;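 also: Gal4-VP16 expression switched on by copper sulfate through the metallothionein promoter; % is scaled to controls: 0 for no effect and ±100 for the full control effect; nearly all actives have a fitted effect of over 50% in size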
The depositor's hits bear a star; i = inactive; ? = inconclusive; · = no result shown; [ ] = dose if it differs, or a comment. Calls follow the shape of the dose curve; as a rule, active = well fitted curve in the direction sought with a large enough effect; inconclusive = small, poorly fitted or top-dose-only effect, or another doubt; inactive = no such curve, though single readings can be large; an effect the other way counts as inactive or inconclusive. Potency is read from the fitted curve at half-maximal effect.

SMILES | MCF10A rereplic | KB-V1 MDR tox | RORgamma inh | SW480 rereplic | KB-3-1 cytotox | VP16 counter
O=C(Nc1cccn(Cc2c(Cl)cccc2Cl)c1=O)c1ccccc1Cl | 16% | 5.8µM* | ? | 1% | ? | -19%
COc1ccc(CN2CCC(CO)(CCOc3ccccc3)CC2)c(OC)c1C | 13% | i | -14% | -4% | i | 3%
O=C(CSc1ncc2c(n1)-c1ccccc1N(Cc1ccc(F)cc1)S2(=O)=O)NCc1ccccc1 | · | i | · | · | i | ·
Cc1c(C)c2cc(Cl)c(O)c(CN3CCCCC3)c2oc1=O | 9% | i | 7% | 1% | i | -2%
Cc1c(C(C)NC(=O)c2cc(COc3cccc4cnccc34)on2)cnn1C (centres undefined) | 3% | ? | -27% | -15% | 21µM* | 13µM*
COc1ccc(/C=C/C(=O)c2ccccc2O)cc1CN1CCOCC1 | ? | i | 32% | ? | ? | 15%
COc1cccc(/C=N/Nc2ncnc(N)c2[N+](=O)[O-])c1OC | 0% | i | ? | 1% | i | ?
CCOC(=O)c1c(NC(=O)COc2ccc(Cl)cc2Cl)sc2c1CCCCC2 | · | i | · | · | i | ·
O=[N+]([O-])/C=C/c1cn(Cc2ccc(Cl)cc2)c2ccccc12 | 5.8µM* | ? | ? | ? | i | ?
CCOC(=O)c1cnc(-n2cc(C)cn2)nc1Nc1ccccc1OCC | 10% | 1.2µM* | 1.8µM* | -4% | ? | -10%
C=CCNC(=O)COc1ccc(S(=O)(=O)NC2CCCCC2)cc1 | 10µM* | i | 17% | 15µM* | i | -5%
C/C=C/COC(=O)c1[nH]c2c(c1C)C(=O)CC(c1ccco1)C2 (centres undefined) | ? | i | 28% | ? | i | -13%
COc1cccc(CNc2nc3cc(-c4ccc(C)cc4)sc3c(=O)n2C)c1OC | · | 12µM* | · | · | ? | ·
O=C(c1ccc(Cn2cc([N+](=O)[O-])cn2)o1)N1N=C(C(F)F)CC1(O)C(F)F (centres undefined) | -8% | ? | 3% | 1% | i | 1%
CCCOc1ccc(CSc2nc3ccccc3[nH]2)cc1 | 28% | ? | ? | -3% | i | 6.3µM*
Cc1ccc(O)c(C=Nc2cc(C)ccc2O)c1 | ? | i | ? | -3% | i | 20µM*
COc1ccc(COc2ccsc2C(=O)Nc2ccc(Cl)cc2)cc1 | 18µM* | 9.2µM* | -65% | ? | i | ?
COc1ccc(-n2cc(CN[C@H]3CCCCNC3=O)c(-c3cccc(F)c3)n2)cc1 | -6% | i | -1% | -4% | i | -5%
Cc1ccc(/C=C/C(=O)c2ccccc2O)cc1 | ? | i | -20% | ? | i | 3%
COc1ccc(C(=O)c2ccc(Cl)cc2)cc1 | 1% | i | 3% | -5% | i | -2%
OC(COCc1ccccc1)Cn1cnc2ccccc21 (centres undefined) | 0% | 16µM* | 0% | -15% | i | 1%
CC(=O)N1CCN(c2ccccc2NC(=O)COc2cc(C)ccc2C(C)C)CC1 | 9% | ? | -40% | 7% | ? | 0%
O=C(COc1ccc(S(=O)(=O)N2CCOCC2)cc1)NCCc1ccc(Cl)cc1 | · | i | · | · | i | ·
Cc1cc(C)c(S(=O)(=O)NCC(c2ccc(N(C)C)cc2)N2CCOCC2)c(C)c1 (centres undefined) | · | i | · | · | i | ·
Cc1ccc(/C=C/C(=O)c2nc3ccccc3[nH]2)cc1 | ? | ? | 6.3µM* | ? | i | ?
SMILES | MCF10A rereplic | KB-V1 MDR tox | RORgamma inh | SW480 rereplic | KB-3-1 cytotox | VP16 counter
COc1cc([C@@H]2OC[C@@H]3[C@H]2CO[C@@H]3c2ccc3c(c2)OCO3)ccc1O | ? | i | · | -5% | i | ·
CCOC(=O)c1ccc(N2C(=O)C(C)=C(C)C2=O)cc1 | 16% | i | 17% | 7% | i | 1%
O=C(N/N=C/C(Br)=C/c1ccccc1)c1cc(-c2ccco2)[nH]n1 | 7.3µM* | ? | ? | 19% | ? | ?
Cc1ccc(C(=O)NC(=S)NCCCN2CCOCC2)cc1 | 17% | i | 18µM* | -8% | i | -3%
COc1ccc(Cc2nnc(NC(=O)c3cccc([N+](=O)[O-])c3C)s2)cc1 | 29% | 21µM* | -21% | -9% | i | -3%
CCc1ccc(CN2CCC(n3nccc3NC(=O)c3ccccc3Cl)CC2)cc1 | ? | 18µM* | -12% | 2% | i | 0%
Cc1c(Cc2ccccc2)sc(NC(=O)c2ccco2)c1C(N)=O | 15µM* | ? | 37% | 1% | i | 6%
COc1ccc(/C=N/NC(=O)C2COc3ccccc3O2)cc1OC (centres undefined) | -8% | i | 11% | -4% | i | -5%
COC(=O)/C=C/c1ccccc1S(=O)(=O)N(Cc1ccccc1)Cc1ccco1 | 2.1µM* | 7.3µM* | 19% | 4.1µM* | 3.3µM* | -3%
O=C(NC(=S)Nc1ccc(Cl)cc1)c1cncc(Br)c1 | 2% | i | · | -4% | ? | ·
NS(=O)(=O)c1cccc(NC(=O)c2cc(=O)c3ccccc3o2)c1 | -2% | i | ? | -3% | i | 0%
O=C(CNS(=O)(=O)c1ccc(Br)s1)N1CCN(c2ccccc2F)CC1 | · | i | · | · | i | ·
CC1CCC2C(=O)N3C(CCC(C)C3c3ccc(-c4ccco4)cc3)C(=O)N2C1c1ccc(-c2ccco2)cc1 (centres undefined) | · | · | 4%[10 µM] | · | · | 5%[10 µM]
COc1cc(C2c3cc4c(cc3OC(C)(N3CCCC3)C2C)OCO4)cc(OC)c1OC (centres undefined) | 0.65µM* | 2.6µM* | · | 5.2µM* | 1.5µM* | ·
CC(=O)Nc1ccc(NC(=O)CSc2nnc(NC(=O)Cc3ccc(F)cc3)s2)cc1 | -5% | i | -2% | -6% | i | -6%
CCCC(=O)Nc1nc2c(ncn2[C@@H]2O[C@H]3COP(=O)(O)O[C@@H]3[C@@H]2OC(=O)CCC)c(=O)[nH]1 | · | · | 2% | · | · | -2%
Cc1[nH]c(=S)c(C#N)c(C)c1CCC#N | 36% | i | 14µM* | ? | i | -16%
Cc1ccc(-c2csc(N3CCN(c4cc5c(cc4Cl)nc(-c4ccncc4)n5CCN4CCCCC4)CC3)n2)cc1 | -4% | i | 8.9µM* | ? | i | -25%
O=C(Nc1nc2ccc(Cl)cc2s1)c1ccc(Br)o1 | -3% | i | 11%[0.365 µM] | 0% | i | ·

Source: PubChem BioAssay
